Hit rate of the full screen: of about 68,000 compounds, about 2,700 (4%) showed an effect of 50% or more. Only a selection was taken, and strong results are over-represented in it overall.
Test system: Plasmodium berghei
Experiment: Screen against P. berghei liver stage (PbLuc), transformed with Luciferase, at 2uM
Assay type: functional, HepG2
Details: tested at 2 uM

Row | SMILES | INHIBITION
1 | Cc1ccc([C@@H]2CN(S(=O)(=O)C(C)C)C[C@H]2N(C)C)cc1 | 4.47%
2 | Cc1nc[nH]c1CN1CCCn2nc(CN3CCC(F)(F)CC3)cc2C1 | 8.48%
3 | COc1ccc(C2=Nn3c(CCN)nnc3-c3ccccc3C2)cc1 | 54.73%
4 | CN(CC1Cc2ccccc2CN1C)C(=O)CSc1ccccn1 (stereo unspecified) | 35.54%
5 | CCOc1ncnc2c1CCN(C(=O)CN(C)C)CC2 | 19.49%
6 | COc1ccc(CC(=O)N2Cc3nccn3CC(CN(C)C)C2)cc1 (stereo unspecified) | 35.26%
7 | O=C(c1nc2c(o1)CN(CC1CCC1)C2)N1CCCC1 | 12.68%
8 | NC(=O)N1CCCC1COC(=O)c1cc(F)ccc1F (stereo unspecified) | 61.91%
9 | Cn1cc(CN2CCc3nc4sccc4c(=O)n3CC2)cn1 | 35.7%
10 | CCc1ccccc1C(=O)NS(=O)(=O)CCCC#N | -32.8%
11 | CS(=O)(=O)c1nccn1Cc1ccc(OC(F)F)cc1 | -35.45%
12 | CN(C)CCNC(=O)c1ccc(S(=O)(=O)N[C@@H]2CCNC2)cc1 | 8.31%
13 | CCn1cc(S(=O)(=O)NCC(OC)c2cccc(Cl)c2)cn1 (stereo unspecified) | 31.78%
14 | NCC1CCN(C2CCN(c3ccc(-c4ccco4)cc3)CC2)C1 (stereo unspecified) | 74.44%
15 | CC(NC(=O)COc1cccc[n+]1[O-])C1CC1 (stereo unspecified) | 25.69%
16 | O=C(Cc1cccnc1)N1CCCC(n2cncn2)C1 (stereo unspecified) | -7.82%
17 | CCc1cc(CNC(=O)N2Cc3ccccc3N(C)CC2C)on1 (stereo unspecified) | 61.01%
18 | CCn1nc(CC(C)C)cc1C(=O)NCc1c(C)cc(C)nc1OC | 39.16%
19 | CC(CC(=O)Nc1ncn(CC(=O)NCc2ccccc2)n1)C1CC1 (stereo unspecified) | -1.21%
20 | CC(C)Cc1cc(NC(=O)c2ccccc2)n(C)n1 | 49.9%
21 | Cc1occc1C(=O)N1CCC2(CCC(C(=O)NCC3CC3)O2)CC1 (stereo unspecified) | 51.19%
22 | Cc1ccccc1C(=O)N1C[C@@H]2C(CN(C)CCc3ccccn3)[C@@H]2C1 (stereo partly specified) | 56.21%

Row | SMILES | INHIBITION
23 | O=C(CCc1ccccc1Br)NCC(=O)NCc1ccccc1 | -13.34%
24 | CC(C)NS(=O)(=O)c1cc(C(=O)O)cc(-c2ccc(CN(C)C)cc2)c1 | 15.42%
25 | CCCC1CCCN(C(=O)Nc2cccnc2OC)CC1 (stereo unspecified) | 0.73%
26 | CC(CNC(=O)N1CCN(c2ncccn2)CC1)Cc1cccs1 (stereo unspecified) | 5.82%
27 | COC(=O)c1ccc(C(=O)NCc2ccc(Br)cc2)cn1 | 38.67%
28 | O=C(c1c[nH]c2ccccc2c1=O)N1CCSCC1 | 40.47%
29 | Cc1n[nH]c(=O)c2c(NC(=O)CN3CCC(O)CC3)oc(C)c12 | 5.72%
30 | COc1ccc(CN2C[C@@H]3COC[C@@H](N4CCN(C)CC4)[C@@H]3C2)cc1 | -54.53%
31 | O=C(NCC1CCCO1)c1cc(-c2ccncc2)c2cnccc2n1 (stereo unspecified) | 26.69%
32 | CN(Cc1ccc(F)cc1)C(=O)NCc1nnc2n1CCCCC2 | -43.41%
33 | Cc1nc(C)c2c(n1)CCN(C(=O)C1(C#N)CC1)CC2 | 89.37%
34 | CCCn1nccc1NC(=O)CN1CCCC1Cn1cc(C)cn1 (stereo unspecified) | 50.32%
35 | CCC(CO)N(Cc1ccccn1)C(=O)c1ccc(C)c(Cl)c1 (stereo unspecified) | 42.48%
36 | CCn1nc(C)c(C(C)NC(=O)c2cnc(N(C)C)nc2C)c1C (stereo unspecified) | -12.22%
37 | Fc1ccc(CN2CCCC(c3cc4ncccc4[nH]3)C2)cc1 (stereo unspecified) | -6.41%
38 | Cc1cnn(CCC(=O)N2CCCN(c3ncccc3C#N)CC2)c1 | -2.7%
39 | CC1(c2ncc(CN3CCN(c4ncccn4)CC3)cn2)CCCCO1 (stereo unspecified) | -30.88%
40 | CC(C)n1ccnc1CN1CCOC(CC2CCCCC2)C1 (stereo unspecified) | 63.23%
41 | Cc1cccc(-c2nc(C)nn2CC(=O)NC2CCCC2)c1 | 25.74%
42 | CC(NCc1ccncc1)c1cc(F)ccc1N1CCN(C)CC1 (stereo unspecified) | 24.88%
43 | CCc1ncnc2c1CCN(Cc1nccs1)CC2 | -6.83%
44 | O=C(Cc1ccccc1)N1CCC(c2nnc(-c3ccccn3)o2)CC1 | 11.53%

Row | SMILES | INHIBITION
45 | COCc1cc(N(C)CCC(O)c2ccccc2)n2nccc2n1 (stereo unspecified) | 45.87%
46 | CC(=O)c1ccc(-c2cnn(CC(=O)Nc3ccnn3C)c2)nc1 | 59.56%
47 | c1cnc(N2CCO[C@H]3CN(CC4CCC4)C[C@H]32)cn1 | 15.88%
48 | CN(C)CCNC(=O)c1ccc(OC2CCN(C(=O)CO)CC2)c(Cl)c1 | 14.63%
49 | O=C(COCc1ccccc1)N1CCCC1c1noc(C2CC2)n1 (stereo unspecified) | 37.68%
50 | N#Cc1nc(COc2ccc3c(c2)OCO3)oc1NC1CC1 | 51.42%
51 | O=C(NCCNc1ccccn1)Nc1cc(C(F)(F)F)c[nH]c1=O | -20.82%
52 | O=C(CC1CCc2ccccc21)NC1(C(=O)O)CCCC1 (stereo unspecified) | 16.93%
53 | CC(CS(C)(=O)=O)N(C(=O)Nc1ccc(F)cc1F)C1CC1 (stereo unspecified) | -3.43%
54 | Cc1ccc(CN2CCOC(C)(c3cnn(C)c3)C2)cc1 (stereo unspecified) | 21%
55 | CC(C)c1cnc(CN2C(=O)CC3(CCSC3)C2=O)o1 (stereo unspecified) | -21.1%
56 | CN(Cc1noc(C2CC2)n1)C1CCN(CCS(C)(=O)=O)C1 (stereo unspecified) | -6.15%
57 | CN1CCN(C(=O)N2CCCC(c3nccn3CC3CCC3)C2)CC1 (stereo unspecified) | -18.71%
58 | CC(C)n1ccnc1CN1CCCN(C(=O)c2cscn2)CC1 | -28.58%
59 | CN1CC2(CCCN(Cc3nnc(-c4ccccc4)o3)CC2)OC1=O (stereo unspecified) | -16.62%
60 | COc1cccc(N2CCC(N3C[C@@H](NC(C)=O)[C@H](C(C)C)C3)CC2)c1 | 52.98%
61 | CCc1cc(CNC(=O)N2Cc3ccccc3N(C)CC2C)[nH]n1 (stereo unspecified) | -19.7%
62 | N#Cc1cccc(CS(=O)(=O)NC(Cc2ccccc2)C(N)=O)c1 (stereo unspecified) | 18.29%
63 | CCn1nc(C)c2ncnc(N(C)C)c21 | -47.86%
64 | Cc1cc(CN2CCN(c3ccc4nncn4n3)C(C)C2)no1 (stereo unspecified) | -54.33%
65 | CC(C)c1nnc2n1CCN(C(=O)CN1CCc3sccc3C1)C2 | -9.3%
66 | Cc1nc(CNC(=O)C(C)Oc2ccccc2F)no1 (stereo unspecified) | -8.04%

Row | SMILES | INHIBITION
67 | CN(C)C(=O)COCc1cncc2c1CCN(Cc1ccccn1)C2 | 41.93%
68 | CC(C)c1ncc2c(n1)CN(CC(=O)Nc1ccncc1)CC2 | -36.7%
69 | COCCCN(C)C(=O)Cn1cccc(OC)c1=O | 50.59%
70 | Cc1ccc2c(n1)N(Cc1cccnc1)CCN(C1CCOCC1)C2 | -91.9%
71 | CCCc1nnc(NC2CCN(C3CCOCC3)CC2)o1 | 45.66%
72 | CCCn1nccc1NC(=O)CN1CCC[C@H]1CO | 13.53%
73 | CCCS(=O)(=O)N1CCc2nc(N3CCOCC3)nc(N(C)C)c2C1 | 40.64%
74 | CN(C)C(=O)N1CCN(C(=O)CCc2ccccc2)[C@H]2CS(=O)(=O)C[C@H]21 | -93.14%
75 | N#Cc1cccc(CN2CC[C@@H]3CN(c4ncccn4)CCO[C@@H]3C2)c1 | 14.94%
76 | Cc1cc(C)n2ncc(CN3CCC(n4cc(CCO)nn4)CC3)c2n1 | 31.51%
77 | CCCNC(=O)Cn1cc(-c2ccccc2)cn1 | -14.11%
78 | COc1nn(C)cc1C(=O)NCC(OC)c1ccccc1C (stereo unspecified) | 24.09%
79 | O=S(=O)(N1CCN(CC2CC2)CC1)N1CCCC1c1ccco1 (stereo unspecified) | -20.95%
80 | CC(C)NC(=O)N1CCCC2(CCCCN2)C1 (stereo unspecified) | 21.75%
81 | CCc1nc(C2CCCN(C(=O)NC(C)C)C2)no1 (stereo unspecified) | 9.82%
82 | O=C(c1ccccc1)N1CCC2(CC1)CNc1c(F)cccc12 | -27.31%
83 | COCCOc1cccc(CNCc2ccc(-n3cncn3)nc2)c1 | 5.47%
84 | Cc1ncnc2c1CCN(CC1CCOC1)CC2 (stereo unspecified) | 8.73%
85 | COc1ccc(C2CCN(Cc3cscn3)CC2)cc1 | 56.84%
86 | COc1c(CNCCNC(=O)c2ccccc2)c(C)nn1C | 33.82%
87 | CC(NC(=O)NCCCN1CCc2ccccc2C1)c1nncn1C (stereo unspecified) | 10.53%
88 | Cc1nnc(CN(Cc2ccc3c(c2)OCO3)C2CCC(C)CC2)o1 (stereo unspecified) | -37.84%

Row | SMILES | INHIBITION
89 | Cn1cccc1CN(C(=O)Cc1cccs1)C1CC1 | 51.96%
90 | FC(F)(F)c1cccc(OC2CCN(Cc3c[nH]cn3)CC2)c1 | -6.65%
91 | Cc1nsc(NC2CCOC3(CCCC3)C2)n1 (stereo unspecified) | 62%
92 | CN(C)c1ncccc1N(C)C(=O)Cn1cc(-c2ccccc2)nn1 | -34.37%
93 | CN(C)C(=O)c1cn[nH]c1C1(C)CCN(c2ncccn2)CC1 | -16.2%
94 | Cc1ccc(C(CNCc2cccn2C)N2CCOCC2)s1 (stereo unspecified) | -24.42%
95 | Cc1c(C(C)NCC2CCCC2)cnn1-c1ccc(F)cc1F (stereo unspecified) | 10.05%
96 | Cn1cc(CN2CCO[C@H]3CN(Cc4ccsc4)C[C@H]32)cn1 | 1.88%
97 | Cc1cc(C)c(S(=O)(=O)Nc2cccc3c2OCCO3)cc1C(=O)O | -49.16%
98 | CC(CNC1CCN(Cc2ccncc2)CC1)c1ccc(F)cc1F (stereo unspecified) | 26.99%
99 | CCN1CCCC1CNC(=O)c1cc(COc2cccc(F)c2)[nH]n1 (stereo unspecified) | 21.67%
100 | C=C/C=c1\c(=C/C)oc2c(NCc3ccccc3)nc(C)nc12 | 51.36%
101 | CCN(CCNC(=O)C1CCCN(C(C)=O)C1)c1ccccc1C (stereo unspecified) | 56.33%
102 | COc1ccc2c(C)c(C(=O)N3CCC(NC(C)=O)C3)oc2c1 (stereo unspecified) | -41.96%
103 | c1cnc(N2C[C@H]3CN(CC4CCOC4)C[C@H]3C2)nc1 (stereo partly specified) | 55.44%
104 | O[C@H]1CN(CCOc2ccc(F)cc2)CC[C@@]12CCCO2 | 9.05%
105 | CC(C)Cn1cncc1-c1nc2c([nH]1)CC(C)(C)CNC2=O | -54.78%
106 | CC(C)Nc1cccc(CC2CCN(S(C)(=O)=O)CC2)n1 | 52.82%

Source: ChEMBL document CHEMBL4513216, “Probing the Open Global Health Chemical Diversity Library for Multistage-Active Starting Points for Next-Generation Antimalarials” (ACS Infect Dis, 2020)
